Hits are enriched below; roughly 21% of the tested compounds scored in any of these assays.
TDP1 cell noCPT = qHTS for Inhibitors of human tyrosyl-DNA phosphodiesterase 1 (TDP1): qHTS in cells in absence of CPT; actives 15% (n = 420,000); Potency, µM (titrated, usually from 46.2 µM), without a hit: top-dose activity change, negative = growth inhibition, most hits filed as inhibitors; DT40 Tdp1-/- hTDP1 cells, no CPT, ATP luminescence, 48 h; further: potency means the concentration at half of the fitted maximal effect; on the % scale 0 is the no-effect control and ±100 the full control effect; nearly all actives have a fitted effect of over 55% in size
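Chicken DT40 Tdp1-/- cells complemented with human TDP1, screened without camptothecin (DMSO vehicle only), 400 cells/well. Compounds pin-transferred, cells incubated at 37 °C for at least 48 hr. Growth read as ATP-dependent luminescence (CellTiter-Glo, 30 min at RT).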
IL1B secr inh = inflammasome signaling inhibition, IL-1 beta readout; THP-1 LPS/ATP IL-1B secretion, AlphaLISA, 16 h; hits give low values; actives 4.7% (n = 360,000); activity change, % at 57.5 µM; in the data active means activity change below about -50%; inconclusive means mostly about -30% to -49%; further: on the % scale 0 is the no-effect control and ±100 the full control effect
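Secreted IL-1B measured by AlphaLISA bead assay after 16 h compound exposure of THP-1 cells; compounds (final up to 57.5 uM) added 1 h before LPS (250 ng/mL) and ATP (1.25 mM) stimulation; lower signal means less secretion.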
DRD3 agonist = D3 dopamine receptor (human) agonism. P35462. D3R DiscoveRx beta-arrestin cells, luminescence, 90 min. max activation, %. actives 0.58% (n = 410,000). AID 652048; in the data active means max activation above about 30%; further: 0% is about no effect
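Cells at 1500/well, incubated overnight, then treated with pinned compounds (dopamine as control) for 90 min at 37 degrees C. DiscoveRx reagent added for 30 - 60 minutes at room temperature; luminescence read.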
D3 antag = D3 dopamine receptor (human) antagonism. actives 2.5% (n = 360,000). max response, negative = inhibition, %. P35462. D3R cells, DiscoveRx beta-arrestin luminescence, antagonist mode; hits give low values; in the data active means max response below about -50%; inconclusive means no clear call, values can overlap the other calls; further: on the % scale 0 is the no-effect control and ±100 the full control effect
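Cells expressing the human receptor were seeded at 1500 cells/well, incubated overnight at 37 degrees C in 5% CO2, then exposed to library compounds with dopamine controls for 90 minutes at 37 degrees C before luminescent detection.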
DT40 TDP1 CPT = growth inhibition of DT40 Tdp1-/-;hTDP1 cells with camptothecin (screen for TDP1 inhibitors) | chicken DT40 Tdp1-/-;hTDP1 cells + 20 nM CPT, ATP luminescence, 48 h | Potency, µM (series often up to 46.2 µM), without a hit: top-dose activity change, negative = growth inhibition, hits mostly inhibitors | actives 12% (n = 420,000); further: potency means the concentration at half of the fitted maximal effect; on the % scale 0 is the no-effect control and ±100 the full control effect; nearly all actives have a fitted effect of over 55% in size
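Cell growth measured by CellTiter-Glo luminescence after a minimum 48 h, 37 C compound exposure with 20 nM CPT in Tdp1-knockout DT40 cells stably expressing hTDP1, seeded 400/well; qHTS titration format.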
ClpP mod = qHTS Assay for Activators of ClpP; Potency, µM (highest dose often 57.5 µM), inactives show at the highest dose activity change, negative = active; actives 1.9% (n = 340,000); purified B. subtilis ClpP, FRET peptide cleavage, 20 min; ATP-dependent Clp protease proteolytic subunit (Bacillus subtilis (strain 168)), P80244; AID 651965, 2013; active means well fitted falling curve with a large enough effect; inconclusive means small, poorly fitted or top-dose-only effect; inactive means no such curve, though single readings can be large or run the other way; further: potency means the concentration at half of the fitted maximal effect; the source files actives as falling curves though it sought activators and does not explain the sign; nearly all actives have a fitted effect of over 65% in size
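Purified B. subtilis ClpP, 10 microg/mL final in Tris/HCl pH8 with KCl, BSA, glycerol and Tween-20, cleaved an Abz/nitrotyrosine-quenched decapeptide. Fluorescence (ex 320, em 430) was read at 0 and 20 min at room temperature. Delta was normalized to 5.8 microM ADEP and DMSO/no-enzyme controls.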
The depositor's hits bear a star; ? = inconclusive; . = no result shown; [ ] = dose if it differs, or a comment. Unless noted, the call rests on the fitted dose curve; in most records, active means well fitted inhibition curve with a large enough effect; inconclusive means small, poorly fitted or top-dose-only effect; inactive means flat fitted curve, though single readings scatter.

SMILES	TDP1 cell noCPT	IL1B secr inh	DRD3 agonist	D3 antag	DT40 TDP1 CPT	ClpP mod
COC(=O)N1CCC2(CC1)CCN(c1ccncc1)CC2	16.4µM*	.	.	.	7.31µM*	.
Cc1ccccc1NC(=O)CSc1nc(-c2ccco2)nc2cc(=O)[nH]n12	-1.5%	.	9.6	.	8.3%	-1.4%
CCOC(=O)C(C)Sc1nc2c(c(=O)[nH]c(=O)n2C)n1CCc1ccccc1 (stereo not drawn)	-22.9%	-11.1	2.7	1.1	-20.0%	-4.5%
Cc1cccc(N(C(=O)CCC(=O)Nc2cc(C)on2)C(C(=O)NC2CCCC2)c2ccc(C)o2)c1 (stereo not drawn)	-18.2%	-1.4	0.2	5.0	?	-3.3%
CCn1c(N2CCN(C(=S)NCCc3ccccc3)CC2)nc2ccccc21	25.9µM*	?	-3.0	?	?	-2.3%
CC1=Nn2c(nnc2-c2cc(-c3ccccc3)n[nH]2)SC1	-18.6%	8.7	9.7	?	-13.7%	-1.2%
CCOP(=O)(OCC)c1nc(-c2ccccc2)oc1N1CCCCC1	16.4µM*	-1.8	2.3	17.4	20.6µM*	4.2%
Cc1ccc(Cn2c(=S)[nH]c3ccc(N4CCOCC4)cc3c2=O)o1	16.4µM*	?	-1.0	?	?	26.4%
O=c1c2cc(NC(=S)N3CCCC3)ccc2nc2n1CCCCC2	-23.0%	2.9	-13.0	-23.0	-10.9%	.
COc1cccc(O)c1CN1CCC2(CC1)c1ccccc1[C@@H](NC(=O)c1ccsc1)[C@@H]2OC	?	.	.	.	17.1%[9.04 µM]	.
CS(=O)(=O)c1ccccc1C(=O)Nc1ccc(S(=O)(=O)N2CCCC2)cc1	-16.1%	19.4	5.5	3.7	?	.
CCCCN1C(=O)C(CC(=O)NCCc2ccccn2)CC(C(=O)N(C(C)C)C(C)C)=C1C (stereo not drawn)	?	23.0	3.1	1.8	0.6%	0.8%
O=C(Nc1nc2c(s1)CCCC2)c1ccc(S(=O)(=O)N2CCCc3ccccc32)cc1	?	-0.9	-14.9	-18.6	?	-7.8%
O=C(NCCC1=CCCCC1)C(=O)NCc1ccncc1	-25.9%	20.6	1.9	9.6	-9.0%	.
CCC(C)(C)c1ccc(CC(C)CN2C[C@@H](C)O[C@@H](C)C2)cc1 (stereo partly drawn)	?	.	-3.1	.	?	.
Cc1ccc(C(=O)/C=C/c2cn(CN3CCN(C)CC3)c3ccccc23)cc1	?	-55.0*	-20.4	-10.1	-22.2%	-2.1%
Cn1c(SCC2CCCO2)nnc1C1CCN(Cc2ccco2)CC1 (stereo not drawn)	-5.0%	.	.	.	16.1%	.
CCN(C(=O)COC(=O)/C(=C/c1ccccc1)n1nnnc1C)C1CCCCC1	23.1µM*	-96.6*	3.1	5.7	?	-2.4%
Cn1cc([N+](=O)[O-])c(C(=O)Nc2ccc(-c3nc4ccccc4o3)cc2)n1	-12.4%	-86.1*	1.4	-25.7	-4.9%	-2.9%
Cc1cc(NC(=O)CC2CCCC2)n(-c2nc3ccccc3[nH]2)n1	20.6µM*	-9.0	-2.2	8.4	?	19.1%
c1ccc(-c2nc(N3CCN(c4ccccc4)CC3)nc(-n3ccnc3)n2)cc1	16.4µM*	?	-6.3	-24.5	?	-6.0%
CC(C)N1CCC(NC(=O)Nc2ccc3c(c2)OCO3)CC1	7.1%	1.4	5.7	7.3	5.6%	.
COCCn1c(CNC(=O)c2ccccc2C)nc2cccnc21	-21.6%	.	11.0	.	-9.7%	-21.0%
COc1ccc(/C=C2\Oc3cc(OC(=O)N4CCOCC4)ccc3C2=O)cc1	13µM*	-1.4	0.8	5.6	18.4µM*	-2.8%
O=C(NCc1csc(-c2cccs2)n1)C1CCC1	-11.6%	18.1	3.0	17.1	2.8%	4.4%
SMILES	TDP1 cell noCPT	IL1B secr inh	DRD3 agonist	D3 antag	DT40 TDP1 CPT	ClpP mod
Cc1cccc(NC(=O)c2cc3c([nH]c4ccccc43)c(C)n2)c1C	?	-1.1	1.3	-3.1	6.51µM*	-15.2%
CN(Cc1ccccc1)S(=O)(=O)c1ccc(F)c(C(=O)Nc2ccccc2C(F)(F)F)c1	?	.	0.8	.	?	19.4%
O=C(O)c1cc(-c2ccco2)nc2ccc(Br)cc12	-24.1%	2.4	7.2	0.0	35.8%	-5.8%
COC(=O)c1ccc(CN(c2ccc(C)cc2)S(=O)(=O)c2ccc3c(c2)OCCO3)o1	16.4µM*	37.8	-7.1	11.4	11.6µM*	3.7%
CNC(=S)NC1CC2CCC(C1)N2Cc1ccccc1 (stereo not drawn)	-4.5%	9.4	-35.4	-81.3*	-4.4%	-0.4%
CC1(C)C=Cc2cc(-c3coc4cc(O)cc(O)c4c3=O)cc(O)c2O1	?	3.6	2.9	21.6	?	1.6%
CCC(OC(=O)C(CC(C)C)NC(=O)c1ccccc1)C(=O)Nc1nnc(C)s1 (stereo not drawn)	5.8µM*	17.3	6.3	-1.5	?	-0.7%
CCc1ccc2c(c1)C(c1ccncc1)=NNC(c1ccccc1)=N2	?	-4.9	-1.8	1.1	-24.5%	-1.3%
O=C(NCCc1ccc(Cl)cc1)c1ccc(CSCc2ccc(Cl)cc2)o1	?	.	-6.4	.	?	-0.5%
CC(C(=O)N1CCCCC1)N(C)CC(=O)Nc1ccc(F)c(F)c1F (stereo not drawn)	4.7%	1.5	3.1	10.7	-3.3%	1.0%
O=C(CN1C(=O)COc2ccc(S(=O)(=O)N3CCCC3)cc21)NCCc1ccc(Cl)cc1	23.1µM*	.	3.2	.	?	3.1%
O=C(NCCc1ccccc1)N1c2ccccc2Sc2ccccc21	16.4µM*	-10.6	-3.6	?	?	-1.6%
O=C(c1ccco1)N1CCC2(CC1)CCN(c1ccc(-c3ccccc3)cc1)CC2	-19.6%	.	.	.	9.3%	.
COC(=O)c1ccc(CSc2nnc(-c3c[nH]c4ccccc34)n2C)o1	13µM*	-0.8	-2.9	-17.0	23.1µM*	1.0%
CC(=O)c1ccc(C(=O)N2CCCC(CO)(Cc3ccccc3C)C2)s1 (stereo not drawn)	-23.6%	-0.2	-6.3	-13.6	?	0.4%
OC(COc1ccccc1)CN1CCCC1 (stereo not drawn)	-2.4%	0.0	-11.1	-6.0	13.0%	-0.2%
CCN(c1ccccc1)S(=O)(=O)c1ccc(Cl)c(C(=O)N(CC2CCCO2)C2CCS(=O)(=O)C2)c1 (stereo not drawn)	20.6µM*	-10.8	-2.1	-22.9	?	.

Screening results deposited in PubChem by National Center for Advancing Translational Sciences (NCATS).
